High-throughput results (PubChem BioAssay)
HCMV inh: blocks human cytomegalovirus replication | HFF cells, HCMV-luciferase reporter, 72 h; stronger effect = lower value | activity change, negative = inhibition, % at 57.5 µM | 4.5% of 410,000 active; in the data active = activity change below about -60%; inconclusive = no clear call, values can overlap the other calls; inactive = above about -39%
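Compounds were evaluated in HFFs infected with an HCMV luciferase reporter virus (MOI 1 PFU/cell). Luciferase in lysates collected 72 h post infection served as the replication measure.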
Pf growth 48h: P. falciparum growth inhibition at 48 hours (one generation); Potency, µM (highest dose often 28.7 µM), usual class: inhibitors; 5.9% of 310,000 active; P. falciparum luciferase growth in erythrocytes, 48 h
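Luciferase-expressing P. falciparum in infected erythrocytes (2% hematocrit, 0.1% parasitemia final) in RPMI 1640/0.5% Albumax were exposed to compound for 48 hours at 37 C, 5% CO2; growth read as luminescence.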
Pf growth 96h: P. falciparum growth inhibition at 96 hour, primary screen for plastid delayed-death inhibitors; Potency, µM (titrated, usually from 28.7 µM), actives largely listed as inhibitors; AID 504834; P. falciparum luciferase reporter growth, 96 h; 6.9% of 320,000 active
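P. falciparum expressing integrated firefly luciferase grown in erythrocytes (2% hematocrit, 0.05% parasitemia final) with compounds for 96 hours at 37 C, 5% CO2. Growth inhibition read as loss of luminescence after adding luciferase detection reagent.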
Sm TGR block: inhibitors of Schistosoma mansoni thioredoxin glutathione reductase; Potency, µM (titrated, usually from 114 µM), hits mostly inhibitors; purified TGR, DTNB reduction, TNB absorbance 405 nm; Q962Y6; 3% of 360,000 active; AID 485364; also: nearly all actives have a fitted effect of over 60% in size
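Kinetic colorimetric format: TGR-catalysed, NADPH-driven DTNB reduction monitored via TNB absorbance. Enzyme dispensed at 20 nM; compound exposure 15 min at room temperature before reaction start.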
Giardia FBPA inh-1: blocks Giardia fructose-bisphosphate aldolase activity. Potency, µM (titrated, usually from 59.6 µM), actives largely listed as inhibitors. AID 2451. purified Giardia FBPA. A8B2U2. 0.71% of 290,000 active; also: nearly all actives have a fitted effect of over 55% in size
Target sequence (A8B2U2 whole entry, looked up): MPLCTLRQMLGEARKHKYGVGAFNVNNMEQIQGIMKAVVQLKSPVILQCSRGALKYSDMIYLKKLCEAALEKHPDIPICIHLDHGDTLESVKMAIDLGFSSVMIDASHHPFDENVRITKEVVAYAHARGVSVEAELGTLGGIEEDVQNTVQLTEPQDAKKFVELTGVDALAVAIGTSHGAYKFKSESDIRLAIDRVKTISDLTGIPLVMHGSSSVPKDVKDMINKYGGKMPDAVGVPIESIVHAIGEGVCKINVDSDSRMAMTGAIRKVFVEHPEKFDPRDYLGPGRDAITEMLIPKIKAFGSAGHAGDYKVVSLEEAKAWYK
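Giardia FBPA (40 nM reagent) was preincubated 10 min at RT with compound (up to 57.5 uM final), then substrate plus GAPDH/TPI/NAD/arsenate coupling system with diaphorase/resazurin was added; resorufin fluorescence (525/598 nm) was read after 20 min.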
Giardia growth: Giardia lamblia growth inhibition; shares compounds with Giardia FBPA inh-1; Giardia lamblia trophozoite growth inhibition; Potency, µM (series often up to 57.5 µM), hits mostly inhibitors; 5% of 1,500 active; AID 2785;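 also: trophozoites exposed to compound for 48 h at 37 °C; nearly all actives have a fitted effect of over 70% in size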
Mammalian tox: toxic to mammalian cells in Giardia aldolase counter-screen. shares compounds with Giardia FBPA inh-1. mammalian cell viability counter-screen, qHTS. Potency, µM (titrated, usually from 57.5 µM), most hits filed as inhibitors. 4% of 1,500 active. AID 2786;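 also: Chinese hamster ovary cells used as mammalian cytotoxicity surrogate; viability measured as cellular ATP by luminescence; compound exposure lasted 48 h before reading; nearly all actives have a fitted effect of over 60% in size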
Giardia FBPA inh-2: confirmation of Giardia fructose-bisphosphate aldolase inhibitors; shares compounds with Giardia FBPA inh-1; purified Giardia aldolase enzyme activity, qHTS; Potency, µM (series often up to 57.5 µM), hits mostly inhibitors; 5% of 1,500 active; AID 2787; also: nearly all actives have a fitted effect of over 45% in size
Rabbit aldolase: selectivity test for Giardia aldolase inhibitors: rabbit aldolase; Rabbit muscle FBPA enzyme inhibition, selectivity counter-screen; Potency, µM (series often up to 57.5 µM), actives largely listed as inhibitors; 4% of 1,500 active; AID 2794; shares compounds with Giardia FBPA inh-1; also: nearly all actives have a fitted effect of over 60% in size
Target sequence (P00883 whole entry, looked up): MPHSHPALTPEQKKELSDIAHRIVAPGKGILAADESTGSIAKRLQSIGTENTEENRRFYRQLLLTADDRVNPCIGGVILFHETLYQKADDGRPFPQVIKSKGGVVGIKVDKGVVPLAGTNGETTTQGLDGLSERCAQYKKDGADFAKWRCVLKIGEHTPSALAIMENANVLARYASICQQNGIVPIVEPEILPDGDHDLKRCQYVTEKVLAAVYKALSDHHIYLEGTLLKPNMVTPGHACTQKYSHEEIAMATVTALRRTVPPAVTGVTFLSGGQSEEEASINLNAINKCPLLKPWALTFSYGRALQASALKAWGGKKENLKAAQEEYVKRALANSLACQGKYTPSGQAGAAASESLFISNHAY
GAPDH counter: counter-screen for Giardia aldolase inhibitors: GAPDH coupling enzyme. shares compounds with Giardia FBPA inh-1. GAPDH coupling enzyme counterscreen, biochemical, qHTS. Potency, µM (highest dose often 57.5 µM), actives largely listed as inhibitors. 6% of 1,500 active. AID 2795; also: nearly all actives have a fitted effect of over 55% in size
A number is an active result; – = inactive; ? = inconclusive; · = not tested or not shown; [ ] = remark or other dose. Sampled rows, rich in hits. Any-hit rate of the full collection: about 14%. Unless noted, calls follow the shape of the dose curve; as a rule, active = well fitted curve in the direction sought with a large enough effect; inconclusive = small, poorly fitted or top-dose-only effect, or another doubt; inactive = no such curve, though single readings can be large; an effect the other way counts as inactive or inconclusive.

SMILES	HCMV inh	Pf growth 48h	Pf growth 96h	Sm TGR block	Giardia FBPA inh-1	Giardia growth	Mammalian tox	Giardia FBPA inh-2	Rabbit aldolase	GAPDH counter
C[C@H](CO)N1C[C@H](C)[C@@H](CN(C)Cc2ccc(Oc3ccccc3)cc2)Oc2c(NS(=O)(=O)c3cn(C)cn3)cccc2C1=O	–	·	·	·	·	·	·	·	·	·
Cc1cc(C)c(NC(=S)NCCCSC2CCCCC2)c(C)c1	–	?	–	–	16µM	?	–	–	–	–
O=C(CNCc1ccco1)Nc1cccc(S(=O)(=O)N2CCCCC2)c1	–	–	–	–	17.7µM	–[10.4 µM]	–	–	–	–
Cc1n[nH]c(=O)nc1N/N=C/c1ccc(O)c([N+](=O)[O-])c1	–	?	–	–	18µM	14µM	–	–	–	–
CCOC(=O)N1CCN(c2ccc(C(=O)c3cccc(F)c3)cc2)CC1	·	·	–	–	–	·	·	·	·	·
O=C(Cn1cnc2scc(-c3ccc(F)cc3)c2c1=O)NCC(c1ccco1)N1CCCC1 (centres undefined)	–	–	?	–	·	·	·	·	·	·
O=C1Nc2ccccc2C(=O)N2CCC[C@@H]12	·	·	·	·	–	·	·	·	·	·
c1ccc(CCN(Cc2ccccc2)C2CCN(C3CCCC3)CC2)cc1	–	?	?	–	20µM	45µM	–	–	–	–
Cc1ccc(NC2CCCN(C(=O)CCC(=O)c3ccccc3)C2)cc1C (centres undefined)	–	?	–	–	–	·	·	·	·	·
COC(=O)CCC(=O)OC1(C)C(=O)C=C2C=C(c3ccsc3)OC=C2C1=O (centres undefined)	·	·	·	·	–	·	·	·	·	·
CCc1nnc(N/N=C/c2ccccc2Cl)n1N	–	–	?	–	18µM	?	–	–	–	–
COc1ccccc1CNC(=O)COC(=O)c1ncc(Cl)c(Cl)c1Cl	–	–	–	–	·	·	·	·	·	·
CCN1C(=O)[C@H]2[C@H]3[C@H](O)[C@H](O)C/C(=N/OC[C@@H](O)COCc4ccco4)[C@@H]3CC[C@@H]2C1=O	·	·	·	·	–[12.9 µM]	·	·	·	·	·
OCCC1CN(Cc2ccc(F)cc2)CCN1CCc1ccccc1 (centres undefined)	–	?	?	–	–	·	·	·	·	·
O=C(O)Cn1c2ccccc2c2n[nH]c(=S)nc21	–	–	3.7µM	–	8.9µM	–	–	–	–	–
O=C(Nc1nnc([C@@H]2C[C@H](O)[C@@H](CO)O2)s1)c1cccc2ccccc12	–	·	·	·	·	·	·	·	·	·
Cc1ccc(CN(Cc2ccccc2)C(=S)NCC(=O)NCc2cccnc2)o1	–	11.7µM	–	–	15.8µM	–	–	–	–	–
O=C(N/N=C/c1ccccn1)c1cccc(S(=O)(=O)Nc2ccccc2Cl)c1	–	?	–	–	15.8µM	?	–	–	–	?
COc1ccc(CCCNC(=O)C2Cc3c(-c4ccc(NC(C)=O)cc4)ccnc3O2)cc1 (centres undefined)	–	·	·	·	·	·	·	·	·	·
CC(NS(=O)(=O)c1cc2c3c(c1)CCC(=O)N3CCC2)c1ccccc1 (centres undefined)	–	–	–	–	·	·	·	·	·	·
Nc1nc(=S)c2ncn(C3CCCC3)c2[nH]1	–	?	?	–	7.1µM	–	–	–	–	–
Cc1nc(N)sc1-c1csc(Nc2cccc(C(=O)O)c2)n1	–	–	–	?	18µM	–	–	?	32µM	32µM
c1ccc(-c2nc(NCc3ccco3)c3oc4ccccc4c3n2)cc1	–	?	?	–	·	·	·	·	·	·
Cc1ccc2oc(=O)c(/C=C(\O)c3ccco3)nc2c1	–	?	?	?	20µM	–	–	–	–	–
CCN(CC)c1ccc(N=Nc2ncn[nH]2)cc1	–	–	–	–	3.5µM	?	32µM	–	–	–
SMILES	HCMV inh	Pf growth 48h	Pf growth 96h	Sm TGR block	Giardia FBPA inh-1	Giardia growth	Mammalian tox	Giardia FBPA inh-2	Rabbit aldolase	GAPDH counter
Cc1cc(C)cc(N2C(=O)CC(c3ccccc3)CC2=O)c1	–	–	–	–	·	·	·	·	·	·
OC(CNc1ccccc1)Cn1ccc2ccccc21 (centres undefined)	–	–	–	·	18µM	?	–	–	–	–
CC(=O)Nc1ccc(-c2ccc(NC(C)=O)c(O)c2)cc1O	–	–	–	–	–	–	–	2.6µM	–	?
O=C(O)c1cc(-c2ccccn2)n[nH]1	–	–	?	–	6.31µM	–	–	–	–	–
O=C(Nc1ccccc1)c1cccc(S(=O)(=O)NCc2ccco2)c1	–	–	–	–	–	·	·	·	·	·
Cc1ccc(NC(=O)c2sc(=S)n(-c3cc(C)ccc3F)c2N)cc1	-63	–	–	–	18µM	–	–	–	?	–
c1cnc2c(-c3ccc4nccn4c3)cccc2c1	–	·	·	·	·	·	·	·	·	·
O=C(O)C1CCc2sc3[nH]c(=S)n(-c4ccccc4)c(=O)c3c21 (centres undefined)	–	–	–	–	20µM	–[10.4 µM]	–	–	–	–
CC(=O)c1cc2c(cc1NC(=O)CN(C)S(=O)(=O)c1cccs1)OCO2	–	·	·	·	·	·	·	·	·	·
O=C(CN1CCOCC1)Nc1nc2ccc(Cl)cc2s1	–	–	–	–	6.3µM	–	–	–	–	–
CCc1nnc(N/N=C/c2ccccc2F)n1N	-80	–	–	–	20µM	–	–	?	–	–
COc1ccc(OC)c(C2CC(=O)N3CN(c4ccccc4)CSC3=C2C#N)c1 (centres undefined)	–	·	?	10µM	1.8µM	?	–	–	?	–
Cc1c(C)n2c(SCC(=O)N3CCOCC3)nnc2[nH]c1=O	–	?	?	–	·	·	·	·	·	·
O=C(Oc1ccc(F)cc1)c1nc(SCc2ccccc2F)ncc1Cl	–	·	·	–	·	·	·	·	·	·
CSc1ccc(CN2CCC2(C)C(=O)Nc2cccc(NS(C)(=O)=O)c2)cc1 (centres undefined)	–	·	·	·	·	·	·	·	·	·
CC(C)C[C@@H](CC(=O)N[C@@H](CCCN)CC(=O)N[C@@H]1CCNC[C@H]1C(=O)N[C@H](CC(=O)N[C@@H](CCC(=O)O)CC(=O)O)CC(C)C)NC(=O)[C@@H]1CCCC[C@H]1N	·	·	·	·	–	·	·	·	·	·
Cc1nnc(NC(=O)CN2CC(C)OC(C)C2)s1 (centres undefined)	–	–	–	–	2.5µM	–	–	–	–	–
Cn1c2ccccc2c2cc(/C=N/NC(=O)c3cc(O)cc(O)c3)ccc21	–	?	?	–	–	·	·	·	·	·
